Columns and labels:
Experiment in all cases: SPOT peptide array binding signal intensity (averaged, normalized) (arbitrary units (background-subtracted, floor 0; scale differs between SH3 domains)); higher = stronger binding of the SH3 domain to the peptide
SpBzz1-D2 = biological target: SpBzz1-D2
Outline: (§1)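 Detection of bound protein relied on anti-GST antibody, an HRP anti-mouse secondary and luminol, with imaging and quantification in Genespotter. The bound protein was GST-fused SH3 domains from four yeast species, incubated at 10 μg/ml overnight at 4°C in TBS-based blocking buffer on cellulose membranes carrying synthetic 15-mer peptides with cysteines replaced by serines. Binding signal is normalized, background-subtracted spot intensity averaged over replicates, in arbitrary units that differ between domains.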

SpCyk3 = biological target: SpCyk3
Outline: as §1

SpHof1 = biological target: SpHof1
Outline: as §1

SpHof1-2 = biological target: SpHof1-2
Outline: as §1

SpHof1-3 = biological target: SpHof1-3
Outline: as §1

SpHse1 = biological target: SpHse1
Outline: as §1

SpLsb1 = biological target: SpLsb1
Outline: as §1

SpLsb4 = biological target: SpLsb4
Outline: as §1

SpMyo1 = biological target: SpMyo1
Outline: as §1

SpNbp2 = biological target: SpNbp2
Outline: as §1

SpPex13 = biological target: SpPex13
Outline: as §1

SpRvs167 = biological target: SpRvs167
Outline: as §1

SpSla1-D1-D2 = biological target: SpSla1-D1-D2
Outline: as §1

SpSla1-D3 = biological target: SpSla1-D3
Outline: as §1

AgAbp1 = biological target: AgAbp1
Outline: as §1

AgBbc1 = biological target: AgBbc1
Outline: as §1

AgBem1-D1 = biological target: AgBem1-D1
Outline: as §1

AgBzz1-D1 = biological target: AgBzz1-D1
Outline: as §1

AgBzz1-D2 = biological target: AgBzz1-D2
Outline: as §1

AgCyk3 = biological target: AgCyk3
Outline: as §1

AgFus1 = biological target: AgFus1
Outline: as §1

AgHof1 = biological target: AgHof1
Outline: as §1

AgHse1 = biological target: AgHse1
Outline: as §1

AgLsb1 = biological target: AgLsb1
Outline: as §1

AgLsb4 = biological target: AgLsb4
Outline: as §1

AgMyo5 = biological target: AgMyo5
Outline: as §1

AgNbp2 = biological target: AgNbp2
Outline: as §1

AgRvs167 = biological target: AgRvs167
Outline: as §1

AgSho1 = biological target: AgSho1
Outline: as §1

AgSla1-D1-D2 = biological target: AgSla1-D1-D2
Outline: as §1

AgSla1-D3 = biological target: AgSla1-D3
Outline: as §1

CaAbp1-D1 = biological target: CaAbp1-D1
Outline: as §1

CaAbp1-D2 = biological target: CaAbp1-D2
Outline: as §1

CaBbc1 = biological target: CaBbc1
Outline: as §1

CaBem1-D1 = biological target: CaBem1-D1
Outline: as §1

CaBzz1-D1 = biological target: CaBzz1-D1
Outline: as §1

CaBzz1-D2 = biological target: CaBzz1-D2
Outline: as §1

CaCyk3 = biological target: CaCyk3
Outline: as §1

CaFus1 = biological target: CaFus1
Outline: as §1

CaHof1 = biological target: CaHof1
Outline: as §1

CaHse1 = biological target: CaHse1
Outline: as §1

CaLsb1 = biological target: CaLsb1
Outline: as §1

CaLsb4 = biological target: CaLsb4
Outline: as §1

CaMyo5 = biological target: CaMyo5
Outline: as §1

B1: unnamed (peptide)
chain: RAPPPVPKKPSSRIA
SpBzz1-D2
  SPOT peptide array binding signal intensity: 198
SpCyk3
  SPOT peptide array binding signal intensity: 5
SpHof1
  SPOT peptide array binding signal intensity: 186
SpHof1-2
  SPOT peptide array binding signal intensity: 20.2
SpHof1-3
  SPOT peptide array binding signal intensity: 372
SpHse1
  SPOT peptide array binding signal intensity: 126
SpLsb1
  SPOT peptide array binding signal intensity: 1720
SpLsb4
  SPOT peptide array binding signal intensity: 1110
SpMyo1
  SPOT peptide array binding signal intensity: 151
SpNbp2
  SPOT peptide array binding signal intensity: 48.5
SpPex13
  SPOT peptide array binding signal intensity: ≤ 0
SpRvs167
  SPOT peptide array binding signal intensity: 1860
SpSla1-D1-D2
  SPOT peptide array binding signal intensity: 576
SpSla1-D3
  SPOT peptide array binding signal intensity: ≤ 0

B2: unnamed (peptide)
chain: VPPVPLPFGIPPFPM
AgAbp1
  SPOT peptide array binding signal intensity: 3
AgBbc1
  SPOT peptide array binding signal intensity: ≤ 0
AgBem1-D1
  SPOT peptide array binding signal intensity: 288
AgBzz1-D1
  SPOT peptide array binding signal intensity: 6
AgBzz1-D2
  SPOT peptide array binding signal intensity: 10
AgCyk3
  SPOT peptide array binding signal intensity: ≤ 0
AgFus1
  SPOT peptide array binding signal intensity: ≤ 0
AgHof1
  SPOT peptide array binding signal intensity: 338
AgHse1
  SPOT peptide array binding signal intensity: 51
AgLsb1
  SPOT peptide array binding signal intensity: 2
AgLsb4
  SPOT peptide array binding signal intensity: ≤ 0
AgMyo5
  SPOT peptide array binding signal intensity: 720
AgNbp2
  SPOT peptide array binding signal intensity: 5
AgRvs167
  SPOT peptide array binding signal intensity: ≤ 0
AgSho1
  SPOT peptide array binding signal intensity: 4
AgSla1-D1-D2
  SPOT peptide array binding signal intensity: 4
AgSla1-D3
  SPOT peptide array binding signal intensity: 5.75
CaAbp1-D1
  SPOT peptide array binding signal intensity: 8
CaAbp1-D2
  SPOT peptide array binding signal intensity: 11
CaBbc1
  SPOT peptide array binding signal intensity: 2.5
CaBem1-D1
  SPOT peptide array binding signal intensity: 20
CaBzz1-D1
  SPOT peptide array binding signal intensity: 32
CaBzz1-D2
  SPOT peptide array binding signal intensity: ≤ 0
CaCyk3
  SPOT peptide array binding signal intensity: 3
CaFus1
  SPOT peptide array binding signal intensity: 102
CaHof1
  SPOT peptide array binding signal intensity: ≤ 0
CaHse1
  SPOT peptide array binding signal intensity: 2.5
CaLsb1
  SPOT peptide array binding signal intensity: 0.25
CaLsb4
  SPOT peptide array binding signal intensity: 27.5
CaMyo5
  SPOT peptide array binding signal intensity: 296
